In PubChem BioAssay (NCATS):
Records with an inconclusive call do not appear. The source made the active and inactive calls. Calls follow the shape of the dose curve; as a rule, active = well fitted inhibition curve with a large enough effect; inconclusive = small, poorly fitted or top-dose-only effect; inactive = no such curve, though single readings can be large or run the other way.

Assays:
[1] = molecular target: Cytochrome P450 3A4 (Homo sapiens) (UniProt P08684); assay: qHTS Assay for Inhibitors and Substrates of Cytochrome P450 3A4 (AID 884); also: nearly all actives have a fitted effect of over 50% in size
Outline: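 Luminescent readout of luciferin produced by CYP3A4 (20 nM) dealkylation of Luciferin-PPXE, 25 uM (its KM). NADPH-driven reaction ran 60 min at RT after 10 min compound preincubation; data scaled to 57 uM ketoconazole as 100% inhibition.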

[2] = molecular target: Rap guanine nucleotide exchange factor 4 (Homo sapiens) (UniProt Q8WZA2); assay: Confirmatory qHTS for antagonist of cAMP-regulated guanine nucleotide exchange factor 4 (EPAC2) (AID 1645885); also: nearly all actives have a fitted effect of over 25% in size
Potency is read from the fitted curve at half-maximal effect.

Cytochrome P450 3A4 (Homo sapiens), sequence (P08684 whole entry, looked up): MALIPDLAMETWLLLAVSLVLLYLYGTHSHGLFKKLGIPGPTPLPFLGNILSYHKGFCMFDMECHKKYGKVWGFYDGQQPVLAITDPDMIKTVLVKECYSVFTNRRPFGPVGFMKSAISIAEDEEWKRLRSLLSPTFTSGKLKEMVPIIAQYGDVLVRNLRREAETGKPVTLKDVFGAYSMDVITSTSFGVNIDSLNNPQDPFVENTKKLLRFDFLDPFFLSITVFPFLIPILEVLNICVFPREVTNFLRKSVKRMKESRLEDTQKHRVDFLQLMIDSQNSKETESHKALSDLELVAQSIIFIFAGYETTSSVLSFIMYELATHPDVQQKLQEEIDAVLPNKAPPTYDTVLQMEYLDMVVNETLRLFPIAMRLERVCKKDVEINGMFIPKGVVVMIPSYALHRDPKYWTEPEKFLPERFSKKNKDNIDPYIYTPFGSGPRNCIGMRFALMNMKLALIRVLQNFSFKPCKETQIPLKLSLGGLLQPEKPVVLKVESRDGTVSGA
Rap guanine nucleotide exchange factor 4 (Homo sapiens), sequence (Q8WZA2 whole entry, looked up): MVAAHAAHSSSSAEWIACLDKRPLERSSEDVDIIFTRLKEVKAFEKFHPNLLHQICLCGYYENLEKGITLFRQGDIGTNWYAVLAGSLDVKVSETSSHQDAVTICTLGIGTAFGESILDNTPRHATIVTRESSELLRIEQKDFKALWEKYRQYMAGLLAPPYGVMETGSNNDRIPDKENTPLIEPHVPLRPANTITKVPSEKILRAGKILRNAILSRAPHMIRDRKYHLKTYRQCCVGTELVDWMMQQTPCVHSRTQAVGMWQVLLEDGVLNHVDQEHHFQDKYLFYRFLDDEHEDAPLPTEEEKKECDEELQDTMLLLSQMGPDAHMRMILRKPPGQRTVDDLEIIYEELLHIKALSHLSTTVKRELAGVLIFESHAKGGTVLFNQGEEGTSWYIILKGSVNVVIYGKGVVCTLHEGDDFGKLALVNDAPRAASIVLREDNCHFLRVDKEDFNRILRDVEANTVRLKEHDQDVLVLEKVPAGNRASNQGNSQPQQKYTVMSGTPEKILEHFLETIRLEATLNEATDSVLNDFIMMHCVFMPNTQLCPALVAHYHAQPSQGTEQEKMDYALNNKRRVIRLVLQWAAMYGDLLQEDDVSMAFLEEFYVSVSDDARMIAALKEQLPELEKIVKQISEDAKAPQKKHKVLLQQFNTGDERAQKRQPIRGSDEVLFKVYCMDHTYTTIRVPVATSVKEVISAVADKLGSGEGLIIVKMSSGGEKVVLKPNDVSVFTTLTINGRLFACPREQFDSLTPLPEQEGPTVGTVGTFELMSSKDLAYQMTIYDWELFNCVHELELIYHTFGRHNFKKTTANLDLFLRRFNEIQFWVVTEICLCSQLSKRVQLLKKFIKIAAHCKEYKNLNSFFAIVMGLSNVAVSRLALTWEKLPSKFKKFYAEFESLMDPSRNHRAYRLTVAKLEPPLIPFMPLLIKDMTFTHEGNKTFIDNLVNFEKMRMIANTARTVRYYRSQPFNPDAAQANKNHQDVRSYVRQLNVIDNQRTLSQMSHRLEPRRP

| Structure (SMILES) | Potency [1] | Potency [2] |
| --- | --- | --- |
| CS(=O)(=O)CCNCc1nc(-c2ccc3ncnc(Nc4ccc(OCc5cccc(F)c5)c(Cl)c4)c3c2)cs1 | 2.51 µM (active) | – |
| CCC(=O)O[C@H]1CC[C@H]2[C@@H]3CCc4cc(O)ccc4[C@H]3CC[C@]12C | – | 27.8 µM (active) |
